Results on 14 compounds are retold here after PubChem BioAssay (NCI).

Test systems include HCT-15 colon; HT29 colon; SNB-75 CNS; SNB-19 CNS; U251 CNS; PC-3 prostate; SK-MEL-5 melanoma; UACC-62 melanoma; LOX IMVI melanoma; SK-MEL-28 melanoma.
Test in all cases: NCI-60 one-dose screen, 48 h (100 = growth as untreated, 0 = no growth, -100 = all killed)
Holding throughout (conditions): 10 µM unless noted

About 83,000 compounds went through this panel and 20% of them were active in at least one assay; those are over-represented in the sample as a whole.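 A percent growth of 40 corresponds to 60% growth inhibition; 0 means no net growth; -100 means all cells died. Active threshold: below 10.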 Unmarked numbers belong to inactive results. Activity calls are given as the source filed them.

For the compound `Cc1[nH]c(C(=O)Nc2ccc(C(N)=O)cc2OC(C)C)c(Cl)c1Cl`, the growth with HCT-15 colon is 96.1%; in the experiment on HT29 colon it was 111%; with SNB-75 CNS, 93.3%; in the experiment on SNB-19 CNS, 99%; in the experiment with U251 CNS it was 98.2%; in the experiment with PC-3 prostate, 99.3%. The growth in the experiment with SK-MEL-5 melanoma is 99.3%; in the experiment on UACC-62 melanoma, 106%; in the experiment with LOX IMVI melanoma, 96.1%; in the experiment with SK-MEL-28 melanoma it was 106%.
On to `COc1cc2ncnc(Nc3ccc(S(=O)(=O)Nc4cc(C)on4)cc3)c2cc1OCCCN1CCOCC1`, for which the growth was 105% with HCT-15 colon; 101% in the experiment with HT29 colon; 90.8% in the experiment with SNB-75 CNS; 101% in the experiment on SNB-19 CNS; 95.2% with U251 CNS; 103% in the experiment with PC-3 prostate. In addition, the growth with SK-MEL-5 melanoma was 97.1%; in the experiment on UACC-62 melanoma, 104%; with LOX IMVI melanoma it was 96.4%; in the experiment on SK-MEL-28 melanoma, 115%.
For `O=C(O)/C=C\C(=O)Nc1ccc2c(c1)Cc1cc(F)ccc1-2`, the growth was 100% in the experiment on HCT-15 colon; 96.3% in the experiment on HT29 colon; 86% with SNB-75 CNS; 103% in the experiment on SNB-19 CNS; 106% in the experiment with U251 CNS; 97.3% with PC-3 prostate. For the same compound, the growth with SK-MEL-5 melanoma is 101%; in the experiment with UACC-62 melanoma it was 103%; in the experiment with LOX IMVI melanoma it was 96.4%; with SK-MEL-28 melanoma, 105%.
Regarding `CN(Cc1ccccc1)c1nc(Cl)c(C2CC(c3ccc(Cl)cc3)=NN2c2cc(Cl)cc(Cl)c2)s1` (stereo not given), the growth is 98.8% with HCT-15 colon; 92.9% in the experiment on HT29 colon; 90.4% in the experiment on SNB-75 CNS; 108% with SNB-19 CNS; 109% in the experiment with U251 CNS; 92.5% in the experiment on PC-3 prostate. Further, the growth in the experiment on SK-MEL-5 melanoma is 107%; in the experiment with UACC-62 melanoma, 98.1%; in the experiment on LOX IMVI melanoma, 97.8%; in the experiment on SK-MEL-28 melanoma, 112%.
On to `CC1(C)CC[C@]2(CO)CC[C@]3(C)C(=CC[C@@H]4[C@@]5(C)CCNCC(C)(C)[C@@H]5CC[C@]43C)[C@@H]2C1`, for which the growth was 5.97% (active) with HCT-15 colon; 12% in the experiment on HT29 colon; 79.4% in the experiment with SNB-75 CNS; 96.9% in the experiment on SNB-19 CNS; 56.6% in the experiment with U251 CNS; 59% with PC-3 prostate. Also, the growth in the experiment with SK-MEL-5 melanoma is 71.6%; in the experiment with UACC-62 melanoma, 94.2%; in the experiment with LOX IMVI melanoma it was 76%; with SK-MEL-28 melanoma, -29% (active).
Turning to `CCOC(=O)c1ccc2c(c1)c1c(C)c3cnccc3c(C)c1n2C`, the growth in the experiment with HCT-15 colon was -64.9% (active); in the experiment on HT29 colon, -44.6% (active); with SNB-75 CNS, -45% (active); with SNB-19 CNS, -15% (active); in the experiment on U251 CNS, -45.1% (active); in the experiment with PC-3 prostate, -21.7% (active). In addition, the growth is -99% (active) in the experiment with SK-MEL-5 melanoma, -77.3% (active) with UACC-62 melanoma, -62.2% (active) in the experiment on LOX IMVI melanoma and -97.7% (active) in the experiment with SK-MEL-28 melanoma.
Consider `CCCCCCCCCCCCCC[n+]1ccc2c(C)c3c(c(C)c2c1)c1cc(O)ccc1n3CC`, for which the growth with HCT-15 colon was 19.9%; in the experiment on HT29 colon, 4.46% (active); in the experiment with SNB-75 CNS it was -59.9% (active); in the experiment on SNB-19 CNS, -77.9% (active); in the experiment with U251 CNS, -89% (active); in the experiment on PC-3 prostate, -88% (active). In addition, the growth with SK-MEL-5 melanoma was -89.9% (active); in the experiment on UACC-62 melanoma, -68.5% (active); in the experiment on LOX IMVI melanoma, -70% (active); in the experiment on SK-MEL-28 melanoma, -93.9% (active).
With `COc1ccc(NC(=O)c2ccc(NC3=C(c4ccc(Cl)cc4)C(=O)NC3=O)cc2)cc1`, the growth in the experiment with HCT-15 colon was 75.1%; in the experiment on HT29 colon, 66.7%; in the experiment with SNB-75 CNS, 85.7%; with SNB-19 CNS it was 91.8%; with U251 CNS it was 82.3%; with PC-3 prostate it was 64.3%. The growth was 80.8% in the experiment on SK-MEL-5 melanoma, 81.6% in the experiment with UACC-62 melanoma, 87.7% in the experiment on LOX IMVI melanoma and 101% in the experiment with SK-MEL-28 melanoma.
As for `C#C[C@]1(O)CC[C@H]2[C@@H]3CC=C4c5sc(-c6ccccc6)nc5CC[C@]4(C)[C@H]3CC[C@@]21C`, the growth was 52.3% in the experiment on HCT-15 colon; 74.2% in the experiment with HT29 colon; 63.6% in the experiment with SNB-75 CNS; 88% in the experiment on SNB-19 CNS; 69.8% in the experiment with U251 CNS; 65.7% with PC-3 prostate. Further, the growth in the experiment on SK-MEL-5 melanoma was 97.4%; with UACC-62 melanoma, 91.6%; in the experiment with LOX IMVI melanoma it was 74.9%; with SK-MEL-28 melanoma, 61.2%.
As for `O=[N+]([O-])c1ccc(N/N=C\c2cc(Cl)ccc2O)nc1`, the growth in the experiment on HCT-15 colon is 26%; in the experiment with HT29 colon it was 50.9%; with SNB-75 CNS, 70.1%; in the experiment with SNB-19 CNS, 44.8%; in the experiment with U251 CNS, 33%; in the experiment with PC-3 prostate it was 24.5%. In addition, the growth in the experiment on SK-MEL-5 melanoma was 4.09% (active); with UACC-62 melanoma, 11.2%; with LOX IMVI melanoma it was 22.6%; in the experiment with SK-MEL-28 melanoma, 55.3%.
`CN(CCNc1ccc(C(=N)N)cc1)c1ccc(C(=N)N)cc1`: the growth is 84.5% in the experiment on HCT-15 colon; 101% with HT29 colon; 96.8% in the experiment on SNB-75 CNS; 104% with SNB-19 CNS; 81.2% with U251 CNS; 82.2% in the experiment with PC-3 prostate. The growth is 67% in the experiment on SK-MEL-5 melanoma, 72.6% in the experiment with UACC-62 melanoma, 82.4% in the experiment on LOX IMVI melanoma and 94.8% in the experiment with SK-MEL-28 melanoma.
Take `Cc1ccccc1NC(=O)c1sc2nc3c(cc2c1N)CCCC3`: the growth was 25% with HCT-15 colon; 7.53% (active) in the experiment on HT29 colon; 37.8% with SNB-75 CNS; 30.9% in the experiment with SNB-19 CNS; 23% in the experiment with U251 CNS; 29.9% with PC-3 prostate. In addition, the growth was 20.5% in the experiment with SK-MEL-5 melanoma, 27.6% in the experiment with UACC-62 melanoma, 40.5% with LOX IMVI melanoma and 75.1% in the experiment on SK-MEL-28 melanoma.
On to `N#Cc1c(-c2ccc(Cl)cc2)nc(NN=Cc2cccc(Cl)c2)nc1N1CCOCC1`, for which the growth in the experiment on HCT-15 colon is 35.4%; with HT29 colon it was 40.4%; in the experiment with SNB-75 CNS it was 80.1%; in the experiment on SNB-19 CNS it was 104%; in the experiment on U251 CNS, 78.9%; with PC-3 prostate it was 73.5%. The growth in the experiment with SK-MEL-5 melanoma was 92.5%; in the experiment with UACC-62 melanoma it was 98.1%; in the experiment on LOX IMVI melanoma, 85.5%; in the experiment on SK-MEL-28 melanoma, 106%.
For the compound `COc1cc(CNC(=O)CCCC/C=C/C(C)C)ccc1OCc1cn(-c2cccc([N+](=O)[O-])c2)nn1`, the growth in the experiment on HCT-15 colon is 77.9%; in the experiment with HT29 colon, 88.9%; in the experiment on SNB-75 CNS, 92%; in the experiment on SNB-19 CNS it was 68.2%; in the experiment on U251 CNS, 85.3%; with PC-3 prostate it was 82.2%. Further, the growth in the experiment with SK-MEL-5 melanoma was 93.2%; in the experiment on UACC-62 melanoma, 70.1%; in the experiment with LOX IMVI melanoma it was 92.9%; with SK-MEL-28 melanoma, 106%.
